Most compounds without a hit are left out; they make up all but 4.2% or so of the library.
D1 PAM = Potentiators of Human D1 Dopamine Receptor: qHTS | D(1A) dopamine receptor (Homo sapiens), P21728 | HEK293 TREx D1 cells, calcium flux, dopamine EC20 potentiation | potentiation, % at 10 µM | 360,000 tested, 0.036% active | AID 504651, 2011; in the data active means potentiation above about 30%; further: 0% is about no effect
Target sequence (P21728 whole entry, looked up): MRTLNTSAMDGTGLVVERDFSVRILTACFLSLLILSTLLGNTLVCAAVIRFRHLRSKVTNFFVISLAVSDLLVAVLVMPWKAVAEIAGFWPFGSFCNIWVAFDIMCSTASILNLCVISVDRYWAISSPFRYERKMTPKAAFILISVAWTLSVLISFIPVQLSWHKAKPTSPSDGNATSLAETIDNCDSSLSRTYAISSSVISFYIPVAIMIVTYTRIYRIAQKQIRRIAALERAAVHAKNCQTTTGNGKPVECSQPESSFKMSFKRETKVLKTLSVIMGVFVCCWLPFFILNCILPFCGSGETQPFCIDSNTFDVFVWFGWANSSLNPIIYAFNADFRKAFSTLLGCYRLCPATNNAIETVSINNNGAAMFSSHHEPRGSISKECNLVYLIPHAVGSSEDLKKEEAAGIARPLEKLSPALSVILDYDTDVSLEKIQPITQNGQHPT
D1 antag = Antagonist of Human D 1 Dopamine Receptor: qHTS; HEK293 TREx D1 cells, calcium flux, dopamine EC80; stronger effect = lower value; activity change, negative = inhibition, % at 10 µM; 360,000 tested, 3.2% active; AID 504652, 2011; in the data active means activity change below about -30%; further: on the % scale 0 is the no-effect control and ±100 the full control effect
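Calcium flux readout: force-coupled, inducible Hek293 Trex D1 line, cells induced overnight at 30 C with tetracycline, dye-loaded 30–90 min at RT. Antagonism scored against EC80 dopamine challenge given 180 s after compound.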
TRPV1 potentiator = HTS Assay for Compounds that Act as Potentiators of the Vanilloid Receptor 1. Transient receptor potential cation channel subfamily V member 1 (Homo sapiens), Q8NER1. TRPV1-expressing cells, Fluo-8 calcium influx, capsaicin EC20 potentiation. potentiation, % at 8.33 µM. 320,000 tested, 0.02% active. AID 540277, 2011; in the data active means potentiation above about 80%; inconclusive means between about 30% and that limit; further: 0% is about no effect
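Cells expressing TRPV1 were dye-loaded with Fluo-8 and read kinetically: 10 s baseline, 3 min after compound (agonist portion), then 2 min after EC20 capsaicin (allosteric enhancer portion). Calcium-bound dye fluorescence at 480/520 nm.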
D1 ag = Allosteric Agonists of the Human D1 Dopamine Receptor: qHTS | D(1A) dopamine receptor (Homo sapiens), P21728 | HEK293 T-REx D1 cells, calcium flux, agonist mode | activation, % at 2 µM | 360,000 tested, 1% active; in the data active means activation above about 30%; further: 0% is about no effect
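Inducible HEK293 T-REx D1 cells, force-coupled to calcium signalling, were plated at 4000 cells/well with tetracycline and held overnight at 30 C. After no-wash calcium dye loading, compound-evoked calcium rise over 180 s flagged agonists.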
TRPV1 ag = HTS Assay for Compounds that Act as Agonists of the Vanilloid Receptor 1; 320,000 tested, 0.19% active; TRPV1-expressing cells, Fluo-8 calcium influx, agonist mode; activation, % at 8.33 µM; Transient receptor potential cation channel subfamily V member 1 (Homo sapiens), Q8NER1; in the data active means activation above about 80%; inconclusive means between about 30% and that limit; further: 0% is about no effect
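Fluo-8 calcium influx in TRPV1-expressing cells, kinetic read (ex 480/em 520 nm). Compound added and read 3 min for agonist activity, followed by capsaicin at EC20 final and 2 min further read for enhancement.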
* marks the source's active call; other numbers are inactive results; ? = inconclusive; / = no result given.

SMILES	D1 PAM	D1 antag	TRPV1 potentiator	D1 ag	TRPV1 ag
Cc1nc(C)c(-c2csc(Nc3ccc(O)cc3C)n2)s1	-10	-32*	-4	7	-3
Clc1ccc(SCc2nc3ccccc3[nH]2)cc1	-15	-21	-25	8	?
Clc1cccc(C2Nc3cccc4cccc(c34)N2)c1Cl	-12	-36*	6	2	9
COc1cc(/C=C/C(=O)N2CCCc3ccccc32)cc(OC)c1OC	-2	-33*	-8	-1	14
COc1ccccc1NC(=O)Cn1c(=O)oc2cc(S(=O)(=O)NCc3ccccc3)ccc21	0	7	/	3	/
CN(C)c1ccc(CN(C(=O)c2cccs2)C2CCS(=O)(=O)C2)cc1 (stereo unspecified)	0	16	21	-4	3
O=c1c2cc(Cl)ccc2nc(-c2ccc(Cl)c(Cl)c2)n1O	-10	-45*	24	88*	16
CCOc1ccc(-n2c(=O)c3c(C)c(C)sc3n(Cc3ccccc3C)c2=O)cc1	5	-73*	/	-1	/
CCCCn1c2nc3ccccc3nc2c2c(=O)n(-c3ccccc3)cnc21	-13	11	-5	2	8
Cc1cc(S(=O)(=O)N2CCCC(N(C)CCc3ccccn3)C2)c(C)cc1Cl (stereo unspecified)	-15	-54*	26	18	15
O=C(Cn1c(S(=O)(=O)Cc2ccccc2)nc2ccccc21)N1CCCCC1	/	-35*	10	4	0
COc1ccc(S(=O)(=O)NCc2nc(-c3ccccc3)no2)cc1	-2	3	/	3	/
COC(c1ccccc1)c1nnc(CCC(=O)N(C)CCCC2CCCC2)o1 (stereo unspecified)	-3	-32*	-1	6	10
Cc1c(NC(=O)C(C)Sc2ncnc3ccccc23)c(=O)n(-c2ccccc2)n1C (stereo unspecified)	4	-4	-2	3	-4
COc1ccc(CCN2C(=O)c3[nH]nc(-c4ccccc4O)c3C2c2ccc(OC)c(OC)c2)cc1 (stereo unspecified)	2	-2	/	2	/
Cc1cc(C(=O)COC(=O)c2ccc(O)cc2)c(C)n1-c1ccccc1F	-2	-30*	-12	6	?
Cc1cc(C)n2nc(-c3ccsc3-n3c(C)ccc3C)cc2n1	-2	-55*	4	2	-1
CCOC(=O)c1cccc(NC(=O)c2cc3sccc3n2Cc2ccc(Cl)cc2)c1	-5	6	/	10	/
O=C(CSc1nnc2sc3ccccc3n12)N1CCN(c2ccccc2)CC1	-5	-59*	0	-3	-3
Cc1cccc(N(CC(=O)NC(C)c2ccccc2)S(=O)(=O)c2ccccc2)c1C (stereo unspecified)	-1	25	/	14	/
Cc1ccc2cccc(N=Cc3c(C)[nH]n(-c4ccccc4)c3=O)c2n1	-1	2	-6	0	1
COc1ccc(CCNc2ncnc3c2cnn3-c2ccc(F)cc2)cc1	-4	-38*	/	-2	/
CNC(=O)c1ccc(OC2CSC2)cc1	-6	-49*	-8	2	3
O=C(CNC(=O)c1ccncc1)OC(C(=O)Nc1cc(C(F)(F)F)ccc1Cl)c1ccccc1 (stereo unspecified)	5	21	/	1	/
Cc1cccc(-n2c(=O)c3c(c4cc(C)ccc4n3C)n(C)c2=O)c1	-2	-1	/	-2	/
CSc1ccc2c(c1)C(N1CCN(C)CC1)Cc1ccccc1S2 (stereo unspecified)	-2	-87*	-4	24	12
CN(C(=O)c1oc(=O)c2ccccc2c1-c1ccccc1)c1cccc(Cl)c1	-1	4	/	4	/
COc1cc(OC)c(OC)cc1CN1CCN(Cc2ccco2)CC1	1	-33*	10	4	-1
